In PubChem BioAssay AID1508600 (Functional Genomics Laboratory (NCATS/FGL), 2020):
In all, about 53,000 sequences went through this assay and about 3,700 (7%) were called active. This is one part of a sample in which actives are shown more often than they occur.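 Rule for the calls: active = gene knockdowns whose robust z-score for IL-1 alpha signal is at least 2 or at most -2, so actives lie on both sides; inactive = the rest.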

assay: Components of the Cytosolic LPS Sensing Pathway: Gene Identification via Genome-wide siRNA Screen; settings: RAW264.7 macrophages, IL-1a HTRF, actives lie on both sides, screened at 100 nM (by protocol), cells primed 5 h with Pam3CSK4 first;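 note: robust z of the log signal after scaling to non-targeting control siRNA wells of the plate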
Method in brief: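 Read-out: IL-1a HTRF on supernatant, divided by plate negative-control median ×100, log-transformed and converted to robust z-score. Cells were RAW264.7 given 100 nM siRNA, Pam3CSK4-primed 5 hours, then LipidA-transfected 24 hour.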

Sequence	z-score
GGACACUAUGACGGAAGUATT against Apoe	-1.13 (inactive)
GCUCAGAAUAUCACAUCAATT against Ppm1b	-1.59 (inactive)
GGUUCAGCCAGAAUUUUCGTT against Lefty2	0.876 (inactive)
GGUGGAUUUUAAGUUUCCUTT against Aurkc	3.43 (active)
GCACCUUAAUUCUUCGCCATT against Amigo2	-0.638 (inactive)
GGGCAAGUAUGGCUAUGUGTT against Pram1	-0.178 (inactive)
CGGCGUAUGAGGAUUGGUUTT against Atp8b1	-0.739 (inactive)
GGAACUGCUCAAGAUCAAGTT against Plagl2	1.92 (inactive)
GGCUGGUGUAAUCGAAACATT against Ttc39c	0.0501 (inactive)
GGUCUCAAAGAAAUCUGUATT against Bcap29	-2.4 (active)
GCAUCGUUUGUGAGAAUUUTT against Perp	-0.61 (inactive)
GGAGCUAGUAUGUUCAACATT against Ubqln1	-0.942 (inactive)
GCCAUUAAAGGUAACACUGTT against Tmbim7	0.0423 (inactive)
GGUGCUUAUAUUGCUUCCCTT against Psmb5	-0.147 (inactive)
GGAAAGAGGGUUUAUUUUGTT against 4930556L07Rik	0.919 (inactive)
GUGAGUAGGUAGGAAGCAUTT against Cd200r2	-2.56 (active)
GGAAGGACAACACUGCACCTT against Cd40	2.44 (active)
GGAUGUCAAGGACACAGUATT against Olfr73	-1.04 (inactive)
GGACUUUGUCACCAUGACGTT against Pef1	0.105 (inactive)
GCGUAUAAGCUCAGUAGACTT against Phlpp1	1.06 (inactive)
GGAAACCUGCAUCCUAUGATT against Olfr195	-0.196 (inactive)
CCAUAUGGCUUAUCUUAUUTT against Adam5	0.138 (inactive)
GGAGUUUCAAGAAAAAAGGTT against Map3k21	1.08 (inactive)

Sequence	z-score
CCAACUGUUGGUGAUGAUGTT against Cpsf6	-2.05 (active)
GGCUUAAUGUUGCUUCAGATT against Aven	-0.959 (inactive)
GGUGCCAAUCAUUGUUAUGTT against Kcnv1	1.73 (inactive)
GCAAGUAGCAUCUCUGAUUTT against Nfs1	1.03 (inactive)
CCAUCACGGAUAAUCAUCGTT against 4931417E11Rik	-1.65 (inactive)
GCCCAGCAUGGAUAGAUUATT against Mis18bp1	0.466 (inactive)
GGACAGAAUACGUGAGGAGTT against Septin5	-0.427 (inactive)
GCCGAUCCAUUUUUGGCUCTT against Mlxip	0.86 (inactive)
CCUCGAUAGGUUAGUGACATT against Fdxacb1	-0.731 (inactive)
GCAAGUGGAGUUUAUUGAUTT against Dbndd2	-0.0399 (inactive)
GCAACAAUUCUAACAGCUGTT against Lhfpl5	-0.138 (inactive)
GCUCAGAAGUCCAAGAUACTT against Casp12	-1.86 (inactive)
CCAUGUAAGAUGUUAAGUATT against Abcb1a	-0.265 (inactive)
GGAACAGUCUGAAAUACACTT against Usp18	-0.907 (inactive)
CAGAAUUCAGAUAAUCUUGTT against Defb22	1.06 (inactive)
GGAAGAGAGCAGAAAGAAGTT against Trim35	-0.135 (inactive)
CCACCUAAUUUAUUGCUGUTT against Mafk	0.745 (inactive)
GGUCAAGAAUGUAGCUGAUTT against Atp6v0d1	-1.87 (inactive)
CGUCAAAGGAGACAGCUUUTT against Rbm15b	1.56 (inactive)
GGAUGGACUCUGUUCCUGUTT against Susd2	0.956 (inactive)
GCCCAUUGUAUGACUGCCGTT against Gfra2	3.21 (active)
GGACUCAUCUUUAUUAUUCTT against Olfr393	-0.324 (inactive)
AGUCUUCACGUUUCAUUUATT against Olfr1195	0.32 (inactive)

Sequence	z-score
GGACACUUAAAGAUCCUGCTT against Armc7	-0.545 (inactive)
GGCACUGUGGUGUAAAUCCTT against Nnt	-1.53 (inactive)
GCCCAUUGAGUUUGAUUCATT against Itgav	1.57 (inactive)
GGACAAGAGAACAACUAGUTT against Mrtfb	0.0162 (inactive)
CCAAAUGACUAGCACCAGUTT against Arl5c	-2.22 (active)
CGCUGCCUAAACAAGAUUATT against Cacna1f	3.28 (active)
GGCCUUUGAGGUCUACAUATT against Icam2	0.323 (inactive)
CCUGGAGAUCCCUCACUUUTT against Olfr1351	1.39 (inactive)
CGAUGUGACUAUUUGUUGATT against Snx11	0.425 (inactive)
CCAGAAAUUGACAAAAAGUTT against Etfa	0.492 (inactive)
CCGCUUUCGGCAAGUAUGGTT against Rbmxl2	1.64 (inactive)
GGAGAAACCAGGAUCUAUUTT against Rnf14	2.22 (active)
GGCACAUGAGACAGCUUUUTT against Tmem160	0.0311 (inactive)
GCCUGUACAUGACGGAAAGTT against Bag4	0.155 (inactive)
GGCAUAGCUGGUCUGAAGATT against Slc3a2	2.06 (active)
GGACUUGGAGAGCAAAAGCTT against Ano2	-2.14 (active)
GGGACGACUCUUUCUUAUGTT against Olfr1264	0.822 (inactive)
CCUAACAUAGUAUAGCCUUTT against Zfp868	-0.0695 (inactive)
GGAGUUCGCACAGAAAUUCTT against Dhdh	-0.619 (inactive)
CCAGCUUUUGUUUGUUAGATT against Trappc11	0.56 (inactive)
GGUUAAAUCGAUUUUGCAUTT against Acbd5	-0.185 (inactive)
GGUAAACAUGUCUAUGACUTT against Fpr-rs7	-2.09 (active)
GGAAGUGGUGGAACUCCUGTT against Tmem215	-2.65 (active)
